This passage reports outcome results from PubChem BioAssay (Tox21).

Structures are written as SMILES. Calls of active or inactive are those of the source. Calls come from the whole dose curve; as a rule, active = well fitted curve in the direction sought with a large enough effect in the repeat runs; inconclusive = weak or mixed curves; inactive = flat fitted curve, though single readings scatter.

The test is described as follows: qHTS assay to test for compound auto fluorescence at 590 nm (red) in HEK293 cells (AID 720679). The settings on record: red autofluorescence 540/590 nm; series mostly up to 46 µM. An excerpt: National Center for Advancing Translational Sciences [NCATS]
NIH Chemical Genomics Center [NCGC]
U.S. Environmental Protection Agency [EPA]
National Institutes of Environmental Health Sciences [NIEHS]
National Toxicology Program [NTP]
U.S. Food and Drug Administration [FDA]
Compound auto fluorescence often interferes with screening of the compound library against various biological targets and signaling pathways. Some of these compounds may have fluorophoric properties. Such properties may interfere with the assay outputs resulting in false positives and/or negatives. To decrease such complications and ensure the compound activities are relevant in terms of biological response, the Tox21 10K compound library was screened for auto fluorescence.
From the fluorophores used as reporter signals in our screening assays, the auto fluorescence equivalencies of compounds against three fluorophores have been evaluated: Triamterene, Fluorescein and Rose Bengal sodium for blue, green and red fluorescence, respectively. The fluorescence intensities were measured using Excitation/Emission wavelengths at 405/460nm, 485/535nm and 540/590nm for blue, green and red labels, respectively. This assay includes the red fluorescence data.
Tox21 Assay Protocol Summary:
2,000 HEK293 cells in 5 uL of culture medium containing 10% dialyzed FBS per well were dispensed into black wall/clear bottom 1536-well plates using a Multidrop Combi Dispenser (Thermo Scientific). The assay plates were incubated for 4-5 hr at 37C to allow cell attachment to the well bottom, followed by the transfer of 23 nL compound or DMSO vehicle by a pintool work station (Kalypsys, San Diego, CA). After the assay plates were incubated overnight at 37C and 5% CO2, fluorescence intensities in the assay plates were measured by an Envision (PerkinElmer, Shelton, CT) plate reader using three labels for measuring blue, green and red fluorescence at […] 460, 535 and 590nm respectively.
(In general: qHTS replaces the single test concentration by a dilution series.)
Regarding `CN(C)CCCCCCN(C)C`, the outcome was inactive.
Regarding `Oc1ccc2c3c1O[C@H]1[C@@H](O)CC[C@@]4(O)[C@@H](C2)N(CC2CCC2)CC[C@]314`, the compound was classed as inactive.
Next, `CNc1ccc(C(=O)CC(O)CCC(C)C2OC(=O)CC(O)CC(=O)CC(O)CC(O)CC(O)CC(O)CC3(O)CC(O)C(C(=O)OC)C(CC(O[C@@H]4O[C@H](C)[C@@H](O)[C@H](N)[C@@H]4O)/C=C/C=C/C=C/C=C/C=C/C=C/C=C/C2C)O3)cc1` (stereo not given in full): “inactive”; `CC1(C)[C@H](C=C(Cl)Cl)[C@H]1C(=O)OCc1c(F)c(F)cc(F)c1F`: “inactive”; `CCC(C)(S(=O)(=O)CC)S(=O)(=O)CC`: “inactive”.
For `O=C(O)/C=C/C(=O)O`, the result was inactive.
Next, `c1ccc2c(c1)Sc1ccccc1N2CC1CN2CCC1CC2` (stereo not given): “inactive”; `Cc1cc(C(C)(C)c2ccc(O)c(C)c2)ccc1O`: “inactive”; `CCCSc1cc(OC)c(CCN)cc1OC`: “inactive”.
`CCCCCc1cc(O)c2c(c1)OC(C)(C)c1ccc(C)cc1-2`: the result was inactive.
As to `C[C@@H]([C@H](O)c1ccccc1)N(C)C`, the compound was called inactive.
As for `C[C@]12CC[C@H](O)C[C@H]1CC[C@@H]1[C@@H]2CC[C@]2(C)[C@@H](c3ccc(=O)oc3)C[C@H]3O[C@]132`, the outcome was inactive.
On to `CCC(N)Cc1c[nH]c2ccccc12` (stereo not given), for which the call was inactive.
Take `CCc1cc(OC)c(C[C@@H](C)N)cc1OC`: the call was inactive.
With `[2H]C([2H])([2H])[C@H](N)Cc1ccccc1` the entry was “inactive”; with `c1ccc(C2(N3CCCC3)CCCCC2)cc1`, “inactive”; with `C[C@@H]1[C@@H]2Cc3ccc(O)cc3[C@@]1(C)CCN2CC1CC1`, “inactive”.
Turning to `Cc1ccccc1-n1c(C)nc2ccccc2c1=O`, the compound was called inactive.
Regarding `C[C@]12CCC(=O)C=C1C=C[C@@H]1[C@@H]2CC[C@@]2(C)[C@H]1CC[C@@]2(O)CCC(=O)O`, the result was inactive.
Consider `CC(C)C[C@H]1C(=O)N2CCC[C@H]2[C@]2(O)O[C@](NC(=O)[C@@H]3C[C@@H]4c5cccc6[nH]cc(c56)C[C@H]4N(C)C3)(C(C)C)C(=O)N12`, for which the call was inactive.
For `CCOC(=O)C1(c2ccccc2)CCCN(C)CC1` (stereo not given), the outcome was inactive.
Next, `CC(=O)OC1CN2CCC1CC2` (stereo not given): “inactive”; `NCC(O)c1cccc(O)c1` (stereo not given): “inactive”; `C[C@]12N[C@H](Cc3ccccc31)c1ccccc12`: “inactive”.
With `CC(C)CCC(=O)O[C@H]1CC[C@H]2[C@@H]3CCC4=CC(=O)CC[C@]4(C)[C@H]3CC[C@]12C`, the result was inactive.
On to `O=C1C=C2C=C[C@@H]3C[C@@]2(O1)[C@H]1CCCCN31`, for which the call was inactive.
Next, `CC(C)(C)c1ccc(O)cc1`: “inactive”; `Oc1cccc[c]1[Hg][Cl]`: “inactive”; `Cc1nnc2n1-c1ccc(Cl)cc1C(c1ccccc1Cl)=NC2`: “inactive”.
With `O=C1C(I)=CC(=C(c2cc(I)c(O)c(I)c2)c2ccccc2C(=O)O)C=C1I`, the outcome was inactive.
Next, `CN1CSC(=S)N(C)C1`: “inactive”.
Turning to `C[C@@H]1[C@@H]2Cc3ccc(O)cc3[C@@]1(C)CCN2CCc1ccccc1`, the call was inactive.
As for `C[C@@H](Cc1ccccc1)N(C)C`, the result was inactive.
As to `CC(=O)O[C@H]1C[C@H](O[C@H]2[C@@H](O)C[C@H](O[C@H]3[C@@H](O)C[C@H](O[C@H]4CC[C@@]5(C)[C@H](CC[C@@H]6[C@@H]5C[C@@H](O)[C@]5(C)[C@@H](C7=CC(=O)OC7)CC[C@]65O)C4)O[C@@H]3C)O[C@@H]2C)O[C@H](C)[C@H]1O[C@@H]1O[C@H](CO)[C@@H](O)[C@H](O)[C@H]1O`, the compound was classed as inactive.
For `CO/C=C(/C(=O)OC)c1ccccc1Oc1cc(Oc2ccccc2C#N)ncn1`, the result was inactive.
For the compound `CN[C@H]1C[C@@H](N)[C@H](O)[C@@H](O[C@@H]2O[C@H](CO)[C@H](O)[C@@H]3OC4(O[C@H]23)O[C@H](C(N)CO)[C@H](O)[C@H](O)[C@H]4O)[C@@H]1O` (stereo not given in full), the compound was classed as inactive.
With `C=CCC1([C@@H](C)CCC)C(=O)NC(=O)NC1=O` the entry was “inactive”; with `Nc1ccc([N+](=O)[O-])cc1`, “inactive”; with `O=c1ccc2cc(O[C@@H]3O[C@H](CO)[C@@H](O)[C@H](O)[C@H]3O)c(O)cc2o1`, “inactive”.
Next, `CCC1(c2ccccc2)C(=O)NC(=O)N(C(=O)c2ccccc2)C1=O` (stereo not given): “inactive”.
